PubChem BioAssay (NCATS)
Results filed as inconclusive are left out. Where a call stands in place of a potency, no number is given. The source made the active and inactive calls. The call rests on the fitted dose curve.

Test: Cytotoxicity counterscreen for inhibitors of SARS-CoV-2 cell entry (AID 1645845); further: nearly all actives have a fitted effect of over 50% in size
Conditions: cell viability (SARS-CoV-2 entry assay cells); series mostly up to 57.1 µM; activity change, negative = cytotoxicity: at the top concentration
Description: Assay Provider: Wei Zheng, Ph.D.
National Center for Advancing Translational Sciences, National Institute of Health, Rockville, MD.
SARS-CoV-2 spike protein, within the viral envelope, mediates viral attachment and infection of host cells. The SARS-CoV-2 spike protein specifically binds to the host receptor ACE2 (Angiotensin-converting enzyme 2). This interaction promotes endocytosis of the viral particle, additional events lead to viral-host cell membrane fusion and release of the viral contents, allowing viral replication.
While SARS-CoV-2 requires BSL-3 facilities for live virus work, pseudo-typed partices (PP) that incorporate SARS-CoV-2 spike proteins without replication elements could facilitate studies on viral entry mechanisms in a BSL-2 setting. This PP cell entry assay could also enable screening of small molecule compound libraries in BSL-2 setting to identify inhibitors of SARS-CoV-2 cell entry. To eliminate false positive compounds, ATP content cytotoxicity assay was screened in the same cell line.
SEQUENCE No. (e.g., 1, 2, 3, etc.); […] (e.g., Cells, Incubation, Reagent, etc.); VALUE and DESCRIPTION.
1. Cells. Seed 1500 HEK293-ACE2 cells (Expi293F with stable expression of human ACE2) in 2 uL/well media (DMEM, 10% FBS, 1x L-glutamine, 1x Pen/Strep, 1 ug/ml puromycin) in white 1536-well assay plates (Greiner #782073).
2. Incubation. Incubate at 37 C with 5% CO2 overnight (~16 h).
3. Compounds. Dispense 23 nL/well compounds in DMSO via pin transfer.
4. Incubation. Incubate for 1 h at 37C 5% CO2.
5. Reagent. Dispense 2 uL/well of media (DMEM, 10% FBS, 1x L-glutamine, 1x Pen/Strep, 1 ug/ml puromycin).
6. Incubation. Incubate at for 48h at 37C 5% CO2
7. Reagent. Dispense 4 uL/well of ATPLite 1step luminescence assay reagent (PerkinElmer #6016739).
8. Incubation. Incubate for 15 min at room temperature.
9. Detection. Read luminescence signal (Viewlux plate reader, PerkinElmer). Data was normalized with wells containing cells as 100%, and wells without cells (media only control) as 0%.

| SMILES | Potency | activity change, negative = cytotoxicity | outcome |
| --- | --- | --- | --- |
| CC(NC(C)(C)C)C(=O)c1cccc(Cl)c1 (stereo not given) | inactive |  |  |
| NS(=O)(=O)c1cc2c(cc1C(F)(F)F)NC(Cc1ccccc1)NS2(=O)=O (stereo not given) |  | 2.68% (inactive) |  |
| CCCOC(=O)c1ccccc1 |  |  | inactive |
| CNC(C)(C)Cc1ccccc1 |  |  | inactive |
| O=C(O)c1cc(=O)c2c(OCC(O)COc3cccc4oc(C(=O)O)cc(=O)c34)cccc2o1 | inactive |  |  |
| CC(C)OC(=O)OCOP(=O)(CO[C@H](C)Cn1cnc2c(N)ncnc21)OCOC(=O)OC(C)C |  | -10.9% (inactive) |  |
| Cc1c(C(=O)O)c(O)cc2c1C(=O)c1c(O)c([C@@H]3O[C@H](CO)[C@@H](O)[C@H](O)[C@H]3O)c(O)c(O)c1C2=O |  |  | inactive |
| CC(C)CN(C[C@@H](O)[C@H](Cc1ccccc1)NC(=O)O[C@H]1CO[C@H]2OCC[C@H]21)S(=O)(=O)c1ccc(N)cc1 |  |  | inactive |
| O=C(O)CNC(=O)c1ccccc1 |  |  | inactive |
| CC(=O)OCC(=O)[C@@]1(O)[C@H](OC(C)=O)C[C@H]2[C@@H]3CCC4=CC(=O)C=C[C@]4(C)[C@@]3(F)[C@@H](O)C[C@@]21C |  |  | inactive |
| Nc1ccc(S(=O)(=O)NC(=O)c2ccccc2)cc1 |  | -6.78% (inactive) |  |
| CN[C@@H]1CCc2[nH]c3ccc(C(N)=O)cc3c2C1 |  |  | inactive |
| CN1CCN(CC(=O)N2c3ccccc3C(=O)Nc3cccnc32)CC1 |  |  | inactive [at 5.25 µM] |
| COCCCN1CCC(NC(=O)c2cc(Cl)c(N)c3c2OCC3)CC1 | inactive |  |  |
| COc1c2c(cc3c1OCO3)CCN(C)C2 |  |  | inactive |
| CCOc1ccc(NS(=O)(=O)c2ccc(N)cc2)nn1 |  |  | inactive |
| O=C(N[C@H](CO)[C@H](O)c1ccc([N+](=O)[O-])cc1)C(Cl)Cl |  |  | inactive |
| O=C(CS(=O)Cc1ccco1)NC/C=C\COc1cc(CN2CCCCC2)ccn1 (stereo not given) |  |  | inactive |
| CCOC(=O)c1ccc(O)cc1 |  |  | inactive |
| CN(C)CCOC(=O)COc1ccc(Cl)cc1 |  |  | inactive |

| SMILES | Potency | activity change, negative = cytotoxicity | outcome |
| --- | --- | --- | --- |
| c1ccc2c(c1)CCCC2C1=NCCN1 (stereo not given) |  |  | inactive |
| CNNCc1ccc(C(=O)NC(C)C)cc1 | inactive |  |  |
| O=c1[nH]cnc2[nH]ncc12 |  |  | inactive |
| O=C1c2c(O)cccc2Cc2cccc(O)c21 |  |  | inactive |
| CNC[C@H](O)c1cccc(O)c1 | inactive |  |  |
| Cc1ncc(CO)c(CO)c1O |  |  | inactive |
| CN1C(C(=O)Nc2ccccn2)=C(O)c2sccc2S1(=O)=O | inactive |  |  |
| c1ccc(-c2nc[nH]c2-c2ccccc2)cc1 |  | -4.82% (inactive) |  |
| O=C(CCOCCOCCOCCOCCC(=O)Nc1c(I)cc(I)c(C(=O)O)c1I)Nc1c(I)cc(I)c(C(=O)O)c1I |  | -21.3% (inactive) |  |
| Cn1nnc2c(C(N)=O)ncn2c1=O | inactive |  |  |
| CC(CN(C)C)C(C)(O)Cc1ccc(Cl)cc1 (stereo not given) |  |  | inactive |
| NC(N)=NCCN1CCCCCCC1 |  | 0.589% [at 0.702 µM] (inactive) |  |
| COc1ccc(C(=O)NCc2ccc(OCCN(C)C)cc2)cc1OC |  | -11.2% (inactive) |  |
| CN1C(C(=O)Nc2ccccn2)=C(O)c2ccccc2S1(=O)=O | inactive |  |  |
| COP(=S)(OC)Oc1ccc(SC)c(C)c1 |  |  | inactive |
| CN(C)CCOC(=O)C(c1ccccc1)C1(O)CCCC1 (stereo not given) |  |  | inactive |
| CC(=O)OC(C)C[N+](C)(C)C (stereo not given) |  | 0.613% (inactive) |  |
| CCN(CC)C(=O)/C(C#N)=C/c1cc(O)c(O)c([N+](=O)[O-])c1 |  | -2.36% (inactive) |  |
| CCCCCCCCCCCC(=O)[O][Sn]([CH2]CCC)([CH2]CCC)[O]C(=O)CCCCCCCCCCC |  |  | inactive |
| CC(=O)Nc1ccc(S(=O)(=O)Nc2cc(C)on2)cc1 |  |  | inactive |
